Inconclusive results are not listed. A call without a number means that no potency is given here. The source made the active and inactive calls. The call rests on the fitted dose curve; in most records, active means well fitted inhibition curve with a large enough effect; inconclusive means small, poorly fitted or top-dose-only effect; inactive means flat fitted curve, though single readings scatter. Numbered stars: 1 amine (or outer) side, 2 acyl side, 3 side chain; on linkers, the order of the positions; unused ones are H or OH. Bridge positions count the residues as written; N and C are the ends. Square brackets hold non-standard residues; d marks the D form. Peptide text beside a SMILES is read from it. I, II: the chains in the order shown. Actinocin(9to1) = Cc1c2oc3c(C)ccc(C(=O)[*:1])c3nc-2c(C(=O)[*:2])c(N)c1=O; NMeV = CN[C@H](C(=O)O)C(C)C; Sar = CNCC(=O)O
Experiments:
Test in all cases: qHTS profiling for inhibitors of Plasmodium falciparum proliferation (AID 504749); further: nearly all actives have a fitted effect of over 60% in size
Conditions in all cases: P. falciparum in erythrocytes, SYBR Green DNA, 72 h; series mostly up to 28.7 µM
CP268 = test system: CP268
How it was run: (§1)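 Infected RBCs, 0.3% parasitemia/2.5% Hct final; cpd 72 h, 37 C, 5% CO2; lysis buffer with saponin/triton/SYBR Green I, o/n RT dark; FI 485/535; norm. to artemisinin (0.29 uM) and DMSO.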

CP269 = test system: CP269
How it was run: as §1

CP286 = test system: CP286
How it was run: as §1

CP291 = test system: CP291
How it was run: as §1

CP297 = test system: CP297
How it was run: as §1

CP305 = test system: CP305
How it was run: as §1

CP315 = test system: CP315
How it was run: as §1

CP325 = test system: CP325
How it was run: as §1

CP329 = test system: CP329
How it was run: as §1

CP335 = test system: CP335
How it was run: as §1

DFO2036 = test system: DFO2036
How it was run: as §1

DIV14 = test system: DIV14
How it was run: as §1

DIV17 = test system: DIV17
How it was run: as §1

DIV30 = test system: DIV30
How it was run: as §1

Dd2 = test system: Dd2
How it was run: as §1

ECU = test system: ECU
How it was run: as §1

FAB9 = test system: FAB9
How it was run: as §1

GB4 = test system: GB4
How it was run: as §1

HB3 = test system: HB3
How it was run: as §1

ICS = test system: ICS
How it was run: as §1
Potency means the concentration at half of the fitted maximal effect.

| Structure (SMILES) | Potency (CP268) | Potency (CP269) | Potency (CP286) | Potency (CP291) | Potency (CP297) | Potency (CP305) | Potency (CP315) | Potency (CP325) | Potency (CP329) | Potency (CP335) | Potency (DFO2036) | Potency (DIV14) | Potency (DIV17) | Potency (DIV30) | Potency (Dd2) | Potency (ECU) | Potency (FAB9) | Potency (GB4) | Potency (HB3) | Potency (ICS) |
| --- | --- | --- | --- | --- | --- | --- | --- | --- | --- | --- | --- | --- | --- | --- | --- | --- | --- | --- | --- | --- |
| OCc1ccccc1O | inactive | inactive | inactive | inactive | inactive | inactive | inactive | inactive | inactive | inactive | inactive | inactive | inactive | inactive | inactive | inactive | inactive | inactive | inactive | inactive |
| C1CCc2nnnn2CC1 | inactive | inactive | inactive | inactive | inactive | inactive | inactive | inactive | inactive | inactive | inactive | inactive | inactive | inactive | inactive | inactive | inactive | inactive | inactive | inactive |
| CCCCC(CC)CN=C(N)NC(N)=NCCCCCCN=C(N)NC(N)=NCC(CC)CCCC (stereo unspecified) | 1.69 µM (active) | 1.51 µM (active) | 0.631 µM (active) | 1.69 µM (active) | 3.38 µM (active) | 1.69 µM (active) | 1.35 µM (active) | 1.2 µM (active) | 1.51 µM (active) | 1.51 µM (active) | 3.16 µM (active) | 1.35 µM (active) | 1.2 µM (active) | 1.2 µM (active) | 2 µM (active) | 1.12 µM (active) | 1.78 µM (active) | 1.51 µM (active) | 2.24 µM (active) | 0.316 µM (active) |
| Cc1c(N(C)CS(=O)(=O)O)c(=O)n(-c2ccccc2)n1C | inactive | inactive | inactive | inactive | inactive | inactive | inactive | inactive | inactive | inactive | inactive | inactive | inactive | inactive | inactive | inactive | inactive | inactive | inactive | inactive |
| CC(=O)N(O)CCCCCNC(=O)CCC(=O)N(O)CCCCCNC(=O)CCC(=O)N(O)CCCCCN | inactive | inactive | inactive | inactive | inactive | inactive | inactive | inactive | inactive | inactive | inactive | inactive | inactive | inactive | inactive | inactive | inactive | inactive | inactive | inactive |
| C=CCc1ccc(O)c(OC)c1 | inactive | inactive | inactive | inactive | inactive | inactive | inactive | inactive | inactive | inactive | inactive | inactive | inactive | inactive | inactive | inactive | inactive | inactive | inactive | inactive |
| Cc1c2oc3c(C)ccc(C(=O)N[C@@H]4C(=O)N[C@H](C(C)C)C(=O)N5CCC[C@H]5C(=O)N(C)CC(=O)N(C)[C@@H](C(C)C)C(=O)O[C@@H]4C)c3nc-2c(C(=O)N[C@@H]2C(=O)N[C@H](C(C)C)C(=O)N3CCC[C@H]3C(=O)N(C)CC(=O)N(C)[C@@H](C(C)C)C(=O)O[C@@H]2C)c(N)c1=O (I: T[dV]P[Sar][NMeV] / II: T[dV]P[Sar][NMeV]; ester I:1-I:C, II:1-II:C; linker I:N-II:N via Actinocin(9to1)) | 0.0067 µM (active) | 0.006 µM (active) | 0.0035 µM (active) | 0.0054 µM (active) | 0.006 µM (active) | 0.0054 µM (active) | 0.0076 µM (active) | 0.0054 µM (active) | 0.006 µM (active) | 0.0019 µM (active) | 0.0032 µM (active) | 0.0038 µM (active) | 0.0054 µM (active) | 0.0076 µM (active) | 0.0045 µM (active) | 0.0032 µM (active) | 0.0112 µM (active) | 0.0048 µM (active) | 0.005 µM (active) | 0.0025 µM (active) |
| CCn1cc(C(=O)O)c(=O)c2cnc(N3CCCC3)nc21 | inactive | inactive | inactive | inactive | inactive | inactive | inactive | inactive | inactive | inactive | inactive | inactive | inactive | inactive | inactive | inactive | inactive | inactive | inactive | inactive |
| C[C@]12CC[C@@H]3c4ccc(O)cc4CC[C@H]3[C@@H]1CC[C@@H]2O | inactive | inactive | inactive | inactive | inactive | inactive | inactive | inactive | inactive | inactive | inactive | inactive | inactive | inactive | inactive | inactive | inactive | inactive | inactive | inactive |
| COc1cc2c(cc1OC)C(C(C(=O)N(CCc1ccc(OC)c(OC)c1OC)CCc1ccc(OC)c(OC)c1OC)c1ccccc1)=NCC2 (stereo unspecified) | 13.5 µM (active) | 6.75 µM (active) | 7.94 µM (active) | 15.1 µM (active) | 3.38 µM (active) | 15.1 µM (active) | 13.5 µM (active) | 16.9 µM (active) | 13.5 µM (active) | 5.36 µM (active) | inactive | 1.35 µM (active) | 1.35 µM (active) | 1.35 µM (active) | 3.98 µM (active) | 2.24 µM (active) | 11.2 µM (active) | 7.57 µM (active) | 5.01 µM (active) | 0.199 µM (active) |
| Cc1c(C(N)=O)cc([N+](=O)[O-])cc1[N+](=O)[O-] | inactive | inactive | inactive | inactive | inactive | inactive | inactive | inactive | inactive | inactive | inactive | inactive | inactive | inactive | inactive | inactive | inactive | inactive | inactive | inactive |
| COc1cccc2c1C(=O)c1c(O)c3c(c(O)c1C2=O)C[C@@](O)(C(C)=O)C[C@@H]3O[C@H]1C[C@H](N)[C@H](O)[C@H](C)O1 | 6.01 µM (active) | 4.78 µM (active) | 2 µM (active) | 5.36 µM (active) | 7.57 µM (active) | 4.78 µM (active) | 7.57 µM (active) | 8.49 µM (active) | 6.01 µM (active) | 4.78 µM (active) | 4.47 µM (active) | 1.9 µM (active) | 1.35 µM (active) | 6.75 µM (active) | 2.24 µM (active) | 8.91 µM (active) | 3.98 µM (active) | 1.9 µM (active) | 4.47 µM (active) | 1.41 µM (active) |
| CN=C(NC#N)NCCSCc1csc(N=C(N)N)n1 | inactive | inactive | inactive | inactive | inactive | inactive | inactive | inactive | inactive | inactive | inactive | inactive | inactive | inactive | inactive | inactive | inactive | inactive | inactive | inactive |
| COc1cc(NS(C)(=O)=O)ccc1Nc1c2ccccc2nc2ccccc12 | 3.38 µM (active) | 4.78 µM (active) | 2 µM (active) | 1.69 µM (active) | 4.78 µM (active) | 3.38 µM (active) | 6.75 µM (active) | 4.26 µM (active) | 4.78 µM (active) | 4.26 µM (active) | 2.82 µM (active) | 1.9 µM (active) | 1.51 µM (active) | 4.26 µM (active) | – | 3.16 µM (active) | 3.98 µM (active) | – | 5.01 µM (active) | 1.58 µM (active) |
| O=c1ccc2ccccc2o1 | inactive | inactive | inactive | inactive | inactive | inactive | inactive | inactive | inactive | inactive | inactive | inactive | inactive | inactive | inactive | inactive | inactive | inactive | inactive | inactive |
| COc1c2occc2c(OC)c2c(=O)cc(C)oc12 | inactive | inactive | inactive | inactive | inactive | inactive | inactive | inactive | inactive | inactive | inactive | inactive | inactive | inactive | inactive | inactive | inactive | inactive | inactive | inactive |
| CCCCCC=CCC=CCCCCCCCC(=O)OCC | inactive | inactive | inactive | inactive | inactive | inactive | inactive | inactive | inactive | inactive | inactive | inactive | inactive | inactive | inactive | inactive | inactive | inactive | inactive | inactive |
| CN1C(CCl)Nc2cc(Cl)c(S(N)(=O)=O)cc2S1(=O)=O (stereo unspecified) | inactive | inactive | inactive | inactive | inactive | inactive | inactive | inactive | inactive | inactive | inactive | inactive | inactive | inactive | inactive | inactive | inactive | inactive | inactive | inactive |
| NCCc1ccn[nH]1 | inactive | inactive | inactive | inactive | inactive | inactive | inactive | inactive | inactive | inactive | inactive | inactive | inactive | inactive | inactive | inactive | inactive | inactive | inactive | inactive |
| CCCCCCCCCCCCCCCC[N+](C)(C)CC | 6.75 µM (active) | 4.26 µM (active) | 1.41 µM (active) | 4.78 µM (active) | 6.75 µM (active) | 6.01 µM (active) | 4.78 µM (active) | 6.01 µM (active) | 4.78 µM (active) | 4.78 µM (active) | 2.82 µM (active) | 7.57 µM (active) | 7.57 µM (active) | 5.36 µM (active) | 6.31 µM (active) | 5.01 µM (active) | 7.94 µM (active) | 3.79 µM (active) | 7.08 µM (active) | 1.41 µM (active) |
| CCCCCCc1ccc(O)cc1O | inactive | inactive | inactive | inactive | inactive | inactive | inactive | inactive | inactive | inactive | inactive | inactive | inactive | inactive | inactive | inactive | inactive | inactive | inactive | inactive |
| Cc1c(C)n(CCN(C)C)c2ccc(C(=O)OCCN(C)C)cc12 | inactive | inactive | inactive | inactive | inactive | inactive | inactive | inactive | inactive | inactive | inactive | inactive | inactive | inactive | inactive | inactive | inactive | – | inactive | – |
| CC(C)(C)CC(C)(C)c1ccc(OCCOCC[N+](C)(C)Cc2ccccc2)cc1 | 4.26 µM (active) | 3.79 µM (active) | 2.24 µM (active) | 4.78 µM (active) | 4.26 µM (active) | 4.78 µM (active) | 4.78 µM (active) | 4.78 µM (active) | 4.78 µM (active) | 1.51 µM (active) | 3.98 µM (active) | 3.38 µM (active) | 4.78 µM (active) | 4.26 µM (active) | 4.47 µM (active) | 5.01 µM (active) | 5.01 µM (active) | 3.38 µM (active) | 6.31 µM (active) | 1.26 µM (active) |
| Nc1ccc(C(=O)O)cc1 | inactive | inactive | inactive | inactive | inactive | inactive | inactive | inactive | inactive | inactive | inactive | inactive | inactive | inactive | inactive | inactive | inactive | inactive | inactive | inactive |
